# In the OligoGym collection:
# Target: ZSCAN21
# Test: pooled miR-30 sensor sort-seq; sequence = guide strand
# Settings: shRNA
# Note: reference of the scale not given here.
row,Sequence,sensor-assay potency score (higher = more potent)
1,TTCGTTACACTGATAAGGCTTC,0.478
2,TACTCAATCTGCAATCTCGGAC,-0.338
3,TTTAAGAAGGTCTGAGCTCTGC,0.0311
4,TGATACAAACTCTATCACCGGA,0.695
5,TAGACTGGATACACGTCTGTTT,-0.362

# Target: ZSCAN2
# Test: as above
# Settings: shRNA
row,Sequence,sensor-assay potency score (higher = more potent)
1,TTAGATTGGAGTTGTAACTAAA,-0.577
2,TTCACTGTCCTGAAGGGTCTGG,0.109
3,TTCATTCTCAAACATGTCTTGA,-0.592
4,TAGTATACAAAAGCTACCCGAC,-0.627
5,TAAAGCTTTTTCCACATTCATC,-1.45
6,TTTCCGAGAATATCTTACGTGA,-0.583
7,TTGTAGTATTTCTCTCCTGTGT,-0.38
8,TTGTAACTAAAGCTTTCGCCGC,-0.979
9,TAAAATTTGAACCATCACTAAA,-1.38
10,TACAGCACTGTCCTGAAGGGTC,-0.556
11,TATCTCAAAATCACTGTCCTGA,0.962
12,TTGAGGAGGTTGGAGCTCCAGC,-0.932

# Target: ZSWIM5
# Test: as above
# Settings: shRNA
row,Sequence,sensor-assay potency score (higher = more potent)
1,TAGCAATCTTGAATGCATCTTG,0.435
2,TAGTCTTTCACTTTCCCGCTGG,0.269
3,TTGAGGTTGTCGATGAACTGGG,-0.0434
4,TTAAAGAGTAGTCTTTCACTTT,-0.123
5,TTGCACTAGCTCATCGTCCAGC,-0.629
6,TTGTCTGTCATGTTTGTTCCTT,-0.0787
7,TAGCTCATCGTCCAGCTGCAGC,-1.21
8,TAGTGAATACTGTTCGTCTTGG,-0.686
9,TTGAGTTGAGTTGCTTTCCAGA,-0.443
10,TAGAATATGTCCTTGTTCCCAC,-0.0166
11,TTCTGTAGCACAGGTCACCAAC,-1.2
12,TTTGTCAGTGGACATGAGCTTT,-0.796

# Target: ZZEF1
# Test: as above
# Settings: shRNA
row,Sequence,sensor-assay potency score (higher = more potent)
1,TTTCTTTTGAACTTATGCCCGT,-0.351
2,TTCTTGTTTTAGTATCTCCATG,-1.42
3,TTGAGAAATCTGTAGATCCTGG,0.26
4,TTAGTGTTTTATACAATCCTTT,-0.602
5,TTAACCTCCTTACTATTCCGGT,-0.49
6,TTGAGGAGCAGGTTCTGTCTGA,-0.0904
7,TTATAGGCAAACACCAACCCAC,-0.586
8,TTCAGCTGCAGGTAGCACCAGG,-0.559
9,TAGCACTTTGCTACTGACTTGA,0.394
10,TTAATCTGGACATAGAGCTGAC,-0.316
11,TTTAACAGGTCACAGTAGCGAG,-1.06
